A selection: hits, their analogues and other compounds. The true share with any hit is near 5.7%.
AHR act: activators of human aryl hydrocarbon receptor; 320,000 compounds, 2.5% hits; AHR-responsive luciferase reporter cells, luminescence; activation, % at 5 µM; AID 2796; in the data active = activation above about 47%;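 also: 0% = vehicle wells and 100% = reference agonist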
DAX1 inh-1: inhibitors of human orphan nuclear receptor DAX1 (NR0B1). P51843. HEK293 Gal4-DAX1 luciferase reporter, luminescence. inhibition, % at 6.75 µM. 340,000 compounds, 0.99% hits;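 active = inhibition above the mean over all tested compounds plus 3 SD, cut at about 4.2% in these data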;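 also: 0% = DAX1-transfected cells with DMSO and 100% = empty-vector control cells with DMSO; inhibition shows as a rise in luminescence from relieved DAX1 repression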
Target sequence (P51843 207-470 limits assumed): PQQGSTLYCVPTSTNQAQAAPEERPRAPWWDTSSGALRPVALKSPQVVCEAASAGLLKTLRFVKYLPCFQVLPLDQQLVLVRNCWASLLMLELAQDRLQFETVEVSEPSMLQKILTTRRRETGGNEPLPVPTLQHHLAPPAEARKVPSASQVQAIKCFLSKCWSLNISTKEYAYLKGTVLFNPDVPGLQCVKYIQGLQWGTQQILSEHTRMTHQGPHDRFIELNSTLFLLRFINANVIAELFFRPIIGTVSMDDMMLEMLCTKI
ssDAF12 agonist: activates DAF-12 receptor from parasite S. stercoralis; HEK293 ssDAF-12/GRIP1 lit1-tk-luc reporter, luminescence; % of 3 µM dafachronic acid response; activation, % at 6.8 µM; 370,000 compounds, 1% hits; AID 652126;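 active = activation above the mean over all tested compounds plus 3 SD, cut at about 0.9% in these data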;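 also: 0% = DMSO-only wells and 100% = 3 µM delta7-dafachronic acid wells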
hgDAF-12 ag: hgDAF-12 agonism, primary luciferase screen. HEK293 GAL4-hgDAF12 UAS-luciferase reporter, agonist luminescence; normalized to butyrate control. activation, % at 6.8 µM. 370,000 compounds, 1.8% hits. AID 687014;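 active = activation above a cutoff set at the mean of all screened compounds plus 3 SD, cut at about 10% in these data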;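 also: 0% = DMSO wells and 100% = sodium butyrate wells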
DAX1 inh-2: blocks DAX1 repression of SF-1 activated StAR promoter; 370,000 compounds, 1.1% hits; inhibition, % at 6.8 µM; HEK293T StAR-luciferase reporter, SF-1/DAX-1 repression relief;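 active = inhibition above the mean over all tested compounds plus 3 SD, cut at about 3.6% in these data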;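 also: 0% = DAX-1 cells with DMSO and 100% = cells lacking DAX-1 with DMSO; higher inhibition means more luminescence from relief of DAX-1 repression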
hcDAF12 agonist: activates DAF-12 receptor from parasite H. contortus | activation, % at 6.8 µM | 370,000 compounds, 1.4% hits | AID 652067 | HEK293 hcDAF-12 lit1-tk-luc reporter, luminescence; 0% DMSO, 100% Δ7-dafachronic acid;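 active = activation above the mean of all tested compounds plus 3 SD, cut at about 5.5% in these data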;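 also: 100% = response to 3 µM Δ7-dafachronic acid high control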
* = called active by the depositor; . = no result given.

SMILES | AHR act | DAX1 inh-1 | ssDAF12 agonist | hgDAF-12 ag | DAX1 inh-2 | hcDAF12 agonist
CN(C(=O)CN1CCN(c2cnn(-c3ccccc3)c(=O)c2Cl)CC1)C1CCS(=O)(=O)C1 (configuration not stated) | 0 | 0 | -1 | -1 | 1 | 0
CCc1cc2c(SCC(=O)NC3CCCC3)ncnc2s1 | . | 0 | -1 | 1 | -1 | -1
O=C(COC(=O)C1CC1)Nc1ccc(OC(F)F)cc1 | -1 | 1 | -1 | 3 | 0 | 0
Cc1csc2nc(CCNS(=O)(=O)c3cccs3)cn12 | 10 | 0 | -1 | 13* | 3 | 1
CCOc1ccc(OCC)c(NC(=O)CN(c2ccc(OC)cc2)S(=O)(=O)c2c(C)noc2C)c1 | 58* | 0 | -1 | -3 | 0 | -3
Brc1ccc2nc(-c3ccc(CN4CCC5(CC4)CNc4ccccc45)cc3)c(-c3ccccc3)nc2c1 | . | . | 0 | 4 | 0 | 1
Fc1ccccc1CSc1nnc(-c2cccs2)o1 | -9 | 1 | 0 | 11* | 3.7* | 3
CCOc1ccc(NS(=O)(=O)c2cc(Cl)ccc2OC)cc1 | 1 | -1 | 0 | 0 | -1 | -1
CC(=O)Oc1ccc(-c2csc(Nc3cccc(C)n3)n2)cc1 | 14 | 5.5* | 2.4* | 9 | 2 | 4
O=C(OCC(=O)c1c[nH]c2ccccc12)c1cccc(S(=O)(=O)N2CCCCCC2)c1 | 15 | -1 | 1.1* | 1 | 0 | 1
Cc1ccc2nc(SCC(=O)c3ccc4c(c3)NC(=O)CO4)[nH]c2c1 | 44 | -1 | 0 | 11* | 1 | 5
Cc1cc(NC(=O)CCCC(=O)N(CC(=O)NCCc2ccccc2)Cc2ccc(F)cc2)no1 | -1 | 0 | 1.1* | -2 | -1 | 0
O=C(CCS(=O)(=O)c1ccccc1)Nc1nc2c(s1)COc1ccccc1-2 | 63* | -1 | -1 | -3 | -2 | 1
O=C(CSCc1c(Cl)cccc1Cl)Nc1ccc2c(c1)OCO2 | 47* | 0 | -1 | 0 | 1 | -1
Cc1ccc(S(=O)(=O)NCC(=O)OCC(=O)c2c(N)n(C)c(=O)n(C)c2=O)cc1 | -1 | 1 | -1 | 3 | 1 | -2
Cc1ccc(OC(=O)COc2ccccc2C)c(-n2nc3ccccc3n2)c1 | 19 | 1 | 0 | 10 | 3 | 6.2*
CCOC(=O)c1ccccc1NC1c2ccccc2C(=O)N1c1cc(C)ccn1 (configuration not stated) | 4 | -1 | 0 | 3 | 0 | 0
CC(C)N=C(Nc1ccc(Cl)cc1)c1cccnc1 | 79* | 0 | -2 | -2 | 0 | 0
Cc1cc(C)cc(C(=O)OCC(=O)Nc2ncccn2)c1 | 1 | 1 | -1 | -1 | 0 | 1
Cc1ccc(Cc2c(-c3ccc(F)cc3)nc3ccc(Br)cn23)cc1 | . | . | -1 | 6 | 1 | 2
COc1ccc(-c2cc(C(=O)NC3CCCC3)no2)cc1 | 6 | 3 | 0 | 12* | 2 | 6.5*
COc1ccc(NC(=O)N2CCC(c3nc(-c4cccs4)no3)CC2)cc1 | 60* | -1 | -2 | 0 | -1 | -2
C=CCn1c(SCc2ccc(C#N)cc2)nnc1-c1ccc(C)cc1 | 2 | -1 | -2 | -4 | 0 | -2
COC(=O)[C@]12C[C@H](CC(=O)NCc3ccc(C)o3)C(=O)N(Cc3ccc4c(c3)OCO4)C1=C[C@H](COCc1ccccc1)O[C@@H]2C | . | . | -1 | -1 | -2 | -3
CCc1ccc(N2CN=c3s/c(=C\c4ccccc4)c(=O)n3C2)cc1 | 3 | 5.3* | -2 | 1 | 0 | -3
SMILES | AHR act | DAX1 inh-1 | ssDAF12 agonist | hgDAF-12 ag | DAX1 inh-2 | hcDAF12 agonist
Cc1ccc2nc(NCc3ccccc3)c(C=NCc3cccnc3)c(=O)n2c1 | -1 | 1 | -1 | -2 | 0 | -1
O=C(NCCN1CCOCC1)c1cc(Br)ccc1Cl | 1 | 1 | 1.1* | 10 | 0 | 3
Cc1cc(C(=O)Nc2ccccc2)c2ccccc2n1 | 34 | 0 | -2 | 0 | 0 | 1
COc1cccc(OCc2cc(C(=O)N3CCCC3c3ccccn3)no2)c1 (configuration not stated) | 16 | 0 | 0 | 12* | 3 | 1
O=C(COc1ccccc1)Nc1nc(-c2cccs2)cs1 | 4 | 0 | -1 | -2 | 0 | -3
O=C(/C=C(\Nc1cc(Cl)c(Cl)c(Cl)c1)c1ccccc1)c1ccccc1 | . | . | 1.5* | 7 | 1 | 5
O=S(=O)(Nc1nc2ccccc2nc1Nc1ccc2c(c1)OCO2)c1ccc(F)cc1 | 2 | -1 | -1 | -1 | 0 | 4
CC(C)Oc1ccc(N2CC(C(=O)Nc3ccc4c(c3)OCO4)CC2=O)cc1 (configuration not stated) | 0 | 4 | 1.4* | -1 | 0 | 1
O=C(NNC(=S)Nc1ccc(F)cc1)c1cccc([N+](=O)[O-])c1 | 5 | 1 | 1.8* | 1 | 0 | 1
C/C(=N\NC(=O)CC1N=C(Cc2ccccc2)NNC1=O)c1ccncc1 (configuration not stated) | 57* | 0 | -2 | -1 | 0 | 0
COc1cc(/C=C2/CC(C)OC2=O)c([N+](=O)[O-])cc1OC (configuration not stated) | 4 | 4.7* | -1 | 1 | 0 | -2
Cc1c(Cl)c(-c2n[nH]c(=S)n2-c2ccc(F)cc2)nn1C | -2 | 0 | -1 | 2 | 0 | 0
S=C(Nc1ccccc1Cl)NC1CC2CCCC(C1)N2C1CC1 (configuration not stated) | 1 | 1 | -1 | 0 | 1 | 1
Cc1ccc(NC(=O)Cn2ccnc2)cc1C | 59* | -2 | -2 | -1 | 0 | 0
CCC1(CC)C(=O)N(C)C(=O)NC1=Nc1ccc(OC)cc1 | 1 | 0 | -1 | -1 | 0 | -2
O=C(Nc1ccc(F)cc1)N(Cc1cccs1)Cc1cc2cc3c(cc2[nH]c1=O)OCO3 | 54* | 1 | -1 | -2 | -1 | -1
COc1ccccc1CCNC(=O)c1ccccc1SCC(=O)N1CCCC1 | 8 | 0 | -2 | 0 | -1 | -1
Cc1oc2c(cc(NS(=O)(=O)c3ccc4c5c(cccc35)C(=O)N4)c3ccccc32)c1C(=O)OC(C)C | 74* | 2 | 0 | 0 | 0 | 0
O=P(O)(O)c1ccccc1OCCOCCOCCOCCOc1ccccc1P(=O)(O)O | 16 | 4.4* | 0 | 7 | 3 | 4
CCCc1cc(=O)oc2cc3occ(C)c3cc12 | 47* | 1 | -2 | 1 | -2 | -1
CCn1c(C)nc2cc(C(=O)N3N=C(CCOC)CC3(O)C(F)(F)F)ccc21 (configuration not stated) | 0 | -2 | -2 | -1 | 0 | 1
CN(C(=O)c1ccccc1Cl)c1ccccc1C(=O)NCc1ccccc1 | 0 | 0 | -1 | 3 | 4.1* | 0
CC(Sc1nnc(NC2CC2)s1)C(=O)Nc1ccc(S(N)(=O)=O)cc1 (configuration not stated) | 1 | 1 | -1 | 2 | 0 | 0
COc1ccc(NC(=O)CS(=O)CC(=O)Nc2cccnc2)cc1 (configuration not stated) | -2 | 2 | -1 | 0 | 0 | -2
